# Key:
# ETS1 [1] = target: T1, ETS1 (UniProt P14921); test: ETS1 binding intensity (PBM fluorescence), ETS1 alone (arbitrary fluorescence units); higher = stronger binding; conditions: ETS1 concentration 1 nM; RUNX1 concentration 0 nM
# T1 sequence: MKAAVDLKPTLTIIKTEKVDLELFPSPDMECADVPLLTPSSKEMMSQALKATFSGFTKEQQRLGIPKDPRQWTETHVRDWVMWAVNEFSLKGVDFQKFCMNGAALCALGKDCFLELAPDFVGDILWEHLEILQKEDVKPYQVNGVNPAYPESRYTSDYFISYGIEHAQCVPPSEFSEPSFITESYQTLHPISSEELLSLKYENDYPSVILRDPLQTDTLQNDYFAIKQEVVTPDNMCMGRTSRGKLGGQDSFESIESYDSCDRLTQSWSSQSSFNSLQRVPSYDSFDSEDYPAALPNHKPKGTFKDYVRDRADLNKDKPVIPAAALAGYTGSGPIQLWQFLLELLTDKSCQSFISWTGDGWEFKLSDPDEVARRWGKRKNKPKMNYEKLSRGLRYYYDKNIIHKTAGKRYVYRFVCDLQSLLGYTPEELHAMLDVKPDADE
# RUNX1 [2] = target: RUNX1 (UniProt Q01196); test: RUNX1 binding intensity (PBM fluorescence), RUNX1 alone (arbitrary fluorescence units); higher = stronger binding; conditions: RUNX1 concentration 2 nM; ETS1 concentration 0 nM
# Sequence of RUNX1 (Q01196 whole entry): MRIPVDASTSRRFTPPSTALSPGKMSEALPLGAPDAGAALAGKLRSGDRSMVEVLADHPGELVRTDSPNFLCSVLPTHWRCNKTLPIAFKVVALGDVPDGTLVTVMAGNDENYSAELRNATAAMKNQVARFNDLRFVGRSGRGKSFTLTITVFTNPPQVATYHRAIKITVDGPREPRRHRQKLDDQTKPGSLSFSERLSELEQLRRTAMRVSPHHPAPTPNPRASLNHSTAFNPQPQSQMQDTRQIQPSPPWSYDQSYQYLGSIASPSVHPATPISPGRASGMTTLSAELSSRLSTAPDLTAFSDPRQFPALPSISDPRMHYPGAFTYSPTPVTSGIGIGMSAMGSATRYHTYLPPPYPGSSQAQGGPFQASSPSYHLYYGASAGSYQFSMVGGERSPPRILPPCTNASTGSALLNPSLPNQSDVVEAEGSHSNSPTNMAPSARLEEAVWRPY
# Description: (§1)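 Cooperative gcPBM on 36-bp genomic probes with neighbouring ETS1 and RUNX1 sites. Recombinant human RUNX1 (2 nM) was incubated alone or with ETS1 (25 nM) and detected with anti-RUNX1 antibody plus Alexa488 secondary. Values are medians over 4 replicate spots; the RUNX1+ETS1 data were normalised to the RUNX1-only data. The probes sit in constant array flanks that are not printed.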
# ETS1 [3] = target: T1, ETS1; test: ETS1 binding intensity (PBM fluorescence) in presence of RUNX1, normalised to ETS1-only experiment (arbitrary fluorescence units); higher = stronger binding; conditions: ETS1 concentration 1 nM; RUNX1 concentration 25 nM
# RUNX1 [4] = target: RUNX1 (UniProt Q01196); test: RUNX1 binding intensity (PBM fluorescence) in presence of ETS1, normalised to RUNX1-only experiment (arbitrary fluorescence units); higher = stronger binding; conditions: RUNX1 concentration 2 nM; ETS1 concentration 25 nM
# Description: as §1
# 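Wherever RUNX1 binding intensity (PBM fluorescence) in presence of ETS1, normalised to RUNX1-only experiment is given: Full-length recombinant human ETS1 or RUNX1 bound to double-stranded 36-bp genomic probes on microarrays, detected by protein-specific primary antibody and Alexa488 secondary, spot fluorescence as median of four replicate spots.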
# 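Wherever RUNX1 binding intensity (PBM fluorescence), RUNX1 alone is given: Full-length recombinant human RUNX1 bound to double-stranded 36-bp genomic probes on a high-density microarray, scored as Alexa488 fluorescence per spot via anti-RUNX1 antibody, median of four replicate spots.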
Sequence,ETS1 binding intensity (ETS1 [1]),RUNX1 binding intensity (RUNX1 [2]),ETS1 binding intensity (ETS1 [3]),RUNX1 binding intensity (RUNX1 [4])
GCACCCGGCACTACTTCCCGACCCGCATCCCCCGCC,689,1260,683,1320
GTGGTCTCTCCCGGAAAAACCACTTCCACCGAGAAC,932,861,1440,1270
CGTTTCCTGTCTGGGACTGCGCCCACGCGGTCACGT,725,966,922,2450
CCTCACCCAGGAAGTGGCTGCGGCTGTCTCAGGGTT,2450,770,3340,1440
CTCTCTGGGCGGAAGGAACGCGGTCACCCTGAGAAA,547,833,968,871
AACTAGAGCGTCATTTCCTGTGGGTACAAGTCCAGT,1640,842,2400,1370
GCGAGACGCGGAAGAGGCTTGCGGTTGACCAAAGAA,407,1830,2010,4310
GACTCCATTTCCCGTCGGCTCGCGGTGGGAGCGCCG,417,981,453,1900
GTAAACTAGCTCTTCCGGTCTGTGGCCCTCACAGGA,2840,824,3250,1500
GACACGTCTTTGGAAGGATGTGGTTGCCGTGGGTTT,724,786,5580,880
CGGGCTGGGAGGAAGTGATGGCTGACCACAGAGGAG,1130,1000,4610,1570
TGAAACCCAGCAGGATGTGGGTTAACGGCAGGGGAG,2590,733,6440,2250
CAATGGATGGCCACATCCTCACCACAAACTGAGTCA,368,939,647,1360
CAGAGAGAGGCCACATCCCTGTGGTCACACATACCC,428,980,590,1030
TGGCTTTGCAGAAGGAAGCTGTGGTTTCTGGTCTTC,620,869,3340,1010
GCCGTAGCGGAAGAGTGTTCGTGGTCATGTGACGCC,671,718,814,1160
CCAGCCACTTCCGCTCGTCCGCCTAATACCGCGCCT,2130,1420,2430,4930
AGACCCGGAAGAACTTGTCCCAGTGTTGACCACACC,505,870,1100,938
GAAACCCCATGGGCAGGATGTGGGTGAGCTGTCTGG,3380,742,5020,1280

Sequence,ETS1 binding intensity (ETS1 [1]),RUNX1 binding intensity (RUNX1 [2]),ETS1 binding intensity (ETS1 [3]),RUNX1 binding intensity (RUNX1 [4])
TTCATCTCTCACTTCCTGTGGTGACGGCTGACGGGG,4120,1030,4690,1660
CGGGACCTGTTTCCTTGGGAACCACAAGATAAGACC,407,709,520,892
CATACAGGATGCTGGGGTATGTAAAACAAACCACGG,708,775,678,964
GAAAGCTGCACTATTTCCTGAGGTTAGAGGTTTAAA,522,815,502,1040
CCATATCTGGCTTCCTAAGGAGGAACCACAAACCGT,375,1040,828,1080
GAAATTTCCGCTTTCTTTCTGCAGCAGGAACCGCGG,2670,849,2590,2550
GTACGACAGCGGGTTCCGGTGACCACGAAGGCGGCA,404,938,467,1180
GAGATACACAGCGACATCCGCCCGCAAGAGCATGGT,823,733,1090,1280
ATCTCAACTAGGAAATGTTTTTGTGACCACAAAGGG,620,958,2310,949
AACAGTCACATCCGGGGCCGAGAGGAACCGCGAACG,1100,894,2080,1740
GCCGCTGGGTAGGCGGAAGTAGCCGCAGGCATGGCA,5590,760,7400,1000
AGCCGTTTCCGGCGCTCTACCCCGCCGCAGGCCGAG,833,859,979,2300
GCCACTTCCGGTCACTCCCCGCTGCGGCCTCGCGCT,7030,1190,8280,3940
GGCAACCTGAGCTTCCGTGTAAAACCACAGTGTGAC,372,1100,964,1290
CAGGGCACCTCCTACTTCCCCCCGCAGATAACTACC,875,999,1010,906
TGTTCAGGAACAGGAAATGAAACCCCGCAGCTTTGA,8520,748,11300,1150
TCGTGTTCTCTTCCGTTCTGTGGTAGCTTTTTGGTA,655,1470,557,1870
AGAAGGCGCCGGAAGTGGTCCCGCAGAGGCGGGGTG,8990,725,14100,2500

# Source: the supplement of paper PMC10681739
